# p53 reactivator: mutant p53 re-activation in reporter cells; Potency, µM (series often up to 92.2 µM), inactives show at the top dose activity change, positive = activation, actives largely listed as activators; H1299 p53-A138V BP100-luciferase reporter, luminescence, 24 h; 320,000 compounds, 0.063% hits; AID 504706; note: potency is the fitted concentration of half-maximal effect; % of control where 0% means no effect; nearly all actives have a fitted effect of over 45% in size
#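 H1299 (p53-null), stable ts p53-A138V + BP100-Luc; 1000 cells/well, Opti-MEM/10% FBS; cpd 4 pt, 1:5; 24 h, 37 deg C, 5% CO2; detection reagent 10 min RT; luminescence.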
# ELG1 DNA repair: inhibitors of ELG1-dependent DNA repair in HEK293T cells | HEK293T ELG1-luciferase reporter, luminescence, 16 h; DNA damage induced by 5-fluorouridine | Potency, µM (highest dose often 46.1 µM), for inactives: at the highest dose activity change, negative = inhibition, most hits filed as inhibitors | 330,000 compounds, 2.3% hits; note: potency is the fitted concentration of half-maximal effect; % is set by controls: 0 for no effect and ±100 for the full control effect; nearly all actives have a fitted effect of over 55% in size
#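 5-Fluorouridine DNA damage + compound/DMSO, 2,000 cells/well, 16 h, 37 °C/5% CO2. ONE-Glo, 30 min RT, luminescence. Readout = decrease in reporter signal.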
# Giardia killer: kills Giardia lamblia | activity change, % at 7.66 µM, hits read low | AID 540267 | 340,000 compounds, 0.15% hits | Giardia lamblia trophozoite viability; in the data active = activity change below about -80%; inconclusive = between about -30% and that limit;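 note: parasites exposed to compound for two days anaerobically before the ATP read; % is set by controls: 0 for no effect and ±100 for the full control effect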
#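 ATP-content bioluminescence gauges trophozoite survival. Cells (100/well) receive compound and incubate anaerobically for 48 hrs at 37 deg C; detection reagent follows for 15-30 min at room temperature.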
# RORgamma inh: blocks mouse ROR gamma transcriptional activity | Potency, µM (top dose mostly 53.6 µM), for the others: at the highest dose activity change, negative = inhibition, usual class: inhibitors | AID 2551 | 310,000 compounds, 5.4% hits | Drosophila S2 Gal4-RORgamma UAS-luciferase reporter, 20 h | P51450; note: potency is the fitted concentration of half-maximal effect; % is set by controls: 0 for no effect and ±100 for the full control effect; nearly all actives have a fitted effect of over 60% in size
# Target sequence (P51450 whole entry, looked up, the tested form may be a part): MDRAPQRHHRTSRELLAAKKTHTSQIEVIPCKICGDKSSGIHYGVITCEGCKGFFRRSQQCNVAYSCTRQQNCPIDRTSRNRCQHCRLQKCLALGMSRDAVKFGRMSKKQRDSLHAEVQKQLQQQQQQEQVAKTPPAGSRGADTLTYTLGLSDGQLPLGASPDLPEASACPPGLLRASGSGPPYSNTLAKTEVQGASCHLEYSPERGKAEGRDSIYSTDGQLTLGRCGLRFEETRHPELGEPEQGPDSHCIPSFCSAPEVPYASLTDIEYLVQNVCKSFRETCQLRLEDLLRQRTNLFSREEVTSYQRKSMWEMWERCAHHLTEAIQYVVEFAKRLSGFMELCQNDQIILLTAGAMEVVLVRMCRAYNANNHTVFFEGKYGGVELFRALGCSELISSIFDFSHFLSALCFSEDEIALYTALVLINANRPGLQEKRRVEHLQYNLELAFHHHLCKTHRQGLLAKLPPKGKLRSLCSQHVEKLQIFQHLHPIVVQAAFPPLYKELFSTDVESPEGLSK
#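 Drosophila S2 cells stably expressing Gal4-DBD/mouse RORγ fusion under metallothionein promoter plus UAS-luciferase; compound 1 h, then 700 uM CuSO4 induction for 20 h at ambient temperature; inhibition read as reduced luminescence.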
# VP16 counter: inhibits Gal4-VP16 luciferase reporter, ROR gamma counter-screen; Drosophila S2 Gal4-VP16 UAS-luciferase, luminescence, 20 h; Potency, µM (titrated, usually from 53.6 µM), without a hit: top-dose activity, negative = inhibition, actives largely listed as inhibitors; 310,000 compounds, 3.5% hits; AID 2546;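 note: Gal4-VP16 expression switched on by copper sulfate through the metallothionein promoter; potency is the fitted concentration of half-maximal effect; % is set by controls: 0 for no effect and ±100 for the full control effect; nearly all actives have a fitted effect of over 50% in size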
# BRCA1 expr up: BRCA1 expression activation; Potency, µM (highest dose often 46.1 µM), inactives show top-dose activation, hits mostly activators; 380,000 compounds, 1.1% hits; MCF7-BRCA1-FFLuc reporter, luminescence, 48 h; response scale: scaled: vehicle 0%, 10 µM genistein 100%; note: potency is the fitted concentration of half-maximal effect; nearly all actives have a fitted effect of over 80% in size
#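 Cells: MCF7-BRCA1-FFLuc, 2000/well. Exposure: 48 h, 37 °C, 5% CO2. Read: luminescence, 15 min post-substrate. Controls: genistein 10 microM (maximal activation), DMSO (neutral).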
# * hit, by the source's call; ? = inconclusive; . = no result shown; [ ] = remark or other dose. An excerpt weighted towards active compounds, which were near 7.6% of everything screened. Unless noted, calls come from the whole dose curve; as a rule, active = well fitted curve in the direction sought with a large enough effect; inconclusive = small, poorly fitted or top-dose-only effect, or another doubt; inactive = no such curve, though single readings can be large; an effect the other way counts as inactive or inconclusive.
SMILES,p53 reactivator,ELG1 DNA repair,Giardia killer,RORgamma inh,VP16 counter,BRCA1 expr up
CCOc1ccc(CNc2ncc(-c3ccccc3)n2C)cc1,0%,7%,-7,-41%,0%,-1%
Fc1ccc(-n2cc(-c3ccccc3)c3c(=S)nc[nH]c32)cc1,6%,-20%,-14,1.3µM*,1µM*,0%
Cc1cc(C)c(/C([O-])=C(/C(=S)Nc2ccc(SC(F)F)cc2)[n+]2ccccc2)cc1C,6%,?,-2,11µM*,-11%,-34%
CCn1ccc(C(=O)Nc2ccccc2Cl)n1,4%,?,14,-14%,-9%,3.2µM*
COC(=O)c1nc(NNC(=O)c2ccccc2)sc1-c1ccccc1,-7%,?,-6,14µM*,-26%,-30%
O=C(Nc1nc(-c2cccs2)cs1)c1ccc(Cl)s1,?,?,-6,?,?,-7%
CCC(=O)N(C1=C(NC(C)C)C(=O)c2ccccc2C1=O)C(C)C,-12%,?,-3,10µM*,?,-52%
O=[N+]([O-])c1ccc(C[n+]2cccc3c4ccccc4ccc32)cc1,1%,?,-16,14%,-12%[10 µM],-22%
O=C(C=Cc1ccccc1)NCCNC(=O)C=Cc1ccccc1,.,.,-18,.,.,-9%
CC(=O)c1cccc(OCC(=O)N2CCCc3ccccc32)c1,4%,17%,2,-14%,-7%,19%
COCCCNC(=S)NNC(=S)Nc1ccc(OC)cc1,1%,-27%,-7,-1%,-1%,26%
CC(=O)c1cccc(NC(=S)NC(=O)c2ccc(C)cc2Cl)c1,8%,?,7,11µM*,13µM*,-12%
CCn1c(SCc2cccc(F)c2)nnc1-c1cccnc1,3%,3%,-8,12%,6%,1%
CC1C/C(=N\NC(N)=S)c2cc(Cl)ccc2S1 (configuration not stated),8%,?,-13,0.63µM*,2µM*,-32%
COc1ccc(CCn2c(N)c(C(=O)NCc3ccco3)c3nc4ccccc4nc32)cc1OC,11%,10µM*,-5,27%,-11%,-48%
Cc1cc(C)cc(NC(=O)CSc2ccc(-c3ccco3)nn2)c1,7%,-12%,-7,?,1%,7%
Nn1c(SCC(=O)NCCCc2ccccc2)nnc1-c1cccnc1,-4%,-5%,-2,20%,-16%,0%
CCOC(=O)c1sc(NC(=O)c2ccc(S(=O)(=O)N3CCOCC3)cc2)nc1-c1ccccc1,-2%,26µM*,28,?,-6%,9%
CC(C)c1ccc2c(c1)CC[C@@H]1[C@@](C)(CN)CCC[C@]21C,.,.,.,-4%,-11%,.
Cc1c(C(=O)Nc2nc3ccccc3[nH]2)oc2ccccc12,?,?,-9,0.89µM*,5µM*,-57%
CC(C)NC(=O)Cn1c(SCC(=O)c2ccc(F)cc2)nc2ccccc21,4%,4%,-6,36%,0%,0%
O=C(N/N=C/c1ccc(Cl)cc1Cl)c1cccc(F)c1,?,?,-10,11µM*,?,?
CC(C)(C)C(=O)NCC12C=CC(O1)C1C(=O)N(c3ccccc3)C(=O)C12 (configuration not stated),-27%,9%,4,?,?,2%
CCn1c(=O)c(C(=O)NNC(=O)Cc2ccccc2)c(O)c2ccccc21,1%,0%,-3,13µM*,-22%,-90%
S=C(NCc1ccccc1Cl)Nc1ccccc1Cl,0%,-14%,15,0.56µM*,2.8µM*,13%
SMILES,p53 reactivator,ELG1 DNA repair,Giardia killer,RORgamma inh,VP16 counter,BRCA1 expr up
O=C(NCCc1nc2ccccc2[nH]1)c1ccc(Br)o1,-7%,3%,-11,-12%,-15%,-3%
CC(c1ccc(Cl)cc1)n1c(-c2ccc3ccccc3n2)n[nH]c1=S (configuration not stated),9%,0%,7,1.8µM*,4.5µM*,3%
CCCNC(=S)N1CCN(c2nc(C)nc3sc4c(c23)CCCC4)CC1,-2%,?,-3,?,-12%,-1%
COCCCn1c(=S)[nH]c2ncccc2c1=O,-4%,15%,0,11µM*,-25%,0%
Cn1c(SCC(=O)c2ccccc2F)nnc1C1CC1,?,?,3,?,11µM*,47%
CCC(CO)Oc1cc(NC(=O)c2ccccc2C)c2ncn(C(C)C)c2c1 (configuration not stated),-2%,-16%,-2,.,.,-19%
COc1ccc(OC)c(-c2csc(NC(=O)c3ccc(F)cc3)n2)c1,-56%,?,-12,11µM*,10µM*,-34%
O=C(N/N=C/c1cccc([N+](=O)[O-])c1)c1cccs1,?,?,3,-27%,?,13µM*
Cc1cccc(NC(=O)CSc2nnnn2C2CCCC2)c1,-1%,13%,-3,-11%,7%,-8%
O=C(OCc1ccccc1)/C(=C/c1cccc2ccccc12)NC(=O)c1ccccc1,5%,-7%,6,17%,-6%,-15%
COc1ccc(OCCN(C)C(=O)c2cccc(S(=O)(=O)N(C)c3ccccc3)c2)cc1,2%,?,-2,.,.,-36%
CCOC(=O)c1ccc(NC(=O)c2sc3nc4n(c(=O)c3c2C)CCC4)cc1,-2%,23µM*,-8,23%,-1%,35%
NC(=S)N/N=C/c1ccc(-c2ccccc2)o1,17%,-2%,10,1.4µM*,5µM*,39%
CC(C)Cn1c(SC(C)C(=O)Nc2ccc3c(c2)OCCO3)nc2ccccc2c1=O (configuration not stated),-2%,?,-2,13µM*,-20%,-22%
CCS(=O)(=O)c1ncc(Cl)c(C(=O)Nc2ccc(S(=O)(=O)N3CCC(C)CC3)cc2)n1,-29%,?,-22,3.2µM*,4.5µM*,-10%
Nc1c(C(=O)NCc2ccco2)c2nc3ccccc3nc2n1CCc1ccccc1F,?,-29%,-6,-24%,16%,-49%
CN1CCN(C(=O)c2cccn(Cc3cccc(Cl)c3)c2=O)CC1,0%,6%,-25,3%,6%,4%
COc1ccc([C@H]2C[C@@H](n3cc(COC(=O)c4ccccc4)nn3)[C@H](O)CN2CC2CCCCC2)cc1,.,.,.,.,.,-6%
CC(C)(C)C(=O)Nc1cccc(C(=O)c2cccc(NC(=O)C(C)(C)C)c2)c1,-3%,?,5,36%,3%,-9%
COc1cccc(NC(=S)NN=C2CCCCCC2)c1,1%,?,-21,13µM*,?,?

# Screening results: PubChem BioAssay, National Center for Advancing Translational Sciences (NCATS)
